Records with an inconclusive call do not appear. Entries that show only a call come without a potency. The source made the active and inactive calls. Calls follow the shape of the dose curve; as a rule, active = well fitted inhibition curve with a large enough effect; inconclusive = small, poorly fitted or top-dose-only effect; inactive = flat fitted curve, though single readings scatter.
Molecular target: Ubiquitin carboxyl-terminal hydrolase 1 (Homo sapiens) (UniProt O94782)
Test: Inhibitors of USP1/UAF1: Pilot qHTS (AID 504865);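 also: rhodamine fluorescence freed from ubiquitin-rhodamine substrate followed over time; top concentration of the series differs between compounds; nearly all actives have a fitted effect of over 35% in size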
Settings: purified USP1/UAF1, Ub-rhodamine cleavage fluorescence; series mostly up to 114 µM
Outline: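 USP1/UAF1 complex at 1 nM preincubated 15 min at room temperature with compound, then Ub-Rho substrate added at 150 nM final. Fluorescence (480/540 nm) read kinetically in 50 mM HEPES pH 7.8, 0.5 mM EDTA, 1 mM TCEP, 0.1 mg/ml BSA, 0.01% Tween-20.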

Ubiquitin carboxyl-terminal hydrolase 1 (Homo sapiens), sequence (O94782 whole entry, looked up): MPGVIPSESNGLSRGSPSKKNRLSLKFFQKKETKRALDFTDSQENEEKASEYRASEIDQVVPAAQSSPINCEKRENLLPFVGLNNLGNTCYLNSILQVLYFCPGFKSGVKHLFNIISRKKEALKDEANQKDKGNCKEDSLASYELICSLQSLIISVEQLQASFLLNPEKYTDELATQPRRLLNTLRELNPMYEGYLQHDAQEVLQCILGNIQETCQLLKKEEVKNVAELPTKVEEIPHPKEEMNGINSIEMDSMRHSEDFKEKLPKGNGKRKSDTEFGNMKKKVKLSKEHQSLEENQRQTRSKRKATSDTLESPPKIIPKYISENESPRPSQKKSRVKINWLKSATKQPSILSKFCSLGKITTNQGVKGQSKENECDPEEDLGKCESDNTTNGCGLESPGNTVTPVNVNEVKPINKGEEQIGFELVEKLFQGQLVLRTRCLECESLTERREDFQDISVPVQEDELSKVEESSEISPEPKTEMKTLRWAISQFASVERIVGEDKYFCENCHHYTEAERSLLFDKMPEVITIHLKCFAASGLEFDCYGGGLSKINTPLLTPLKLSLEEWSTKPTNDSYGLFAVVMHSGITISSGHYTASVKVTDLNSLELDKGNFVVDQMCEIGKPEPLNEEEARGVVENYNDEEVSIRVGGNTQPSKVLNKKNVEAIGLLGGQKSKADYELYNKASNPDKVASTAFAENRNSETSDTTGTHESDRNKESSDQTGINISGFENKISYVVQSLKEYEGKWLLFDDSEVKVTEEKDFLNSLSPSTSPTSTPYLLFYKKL

Compound | Potency
CCOC(=O)C1=C(COCCN)NC(C)=C(C(=O)OC)C1c1ccccc1Cl (stereo not drawn) | inactive
NCC[C@H](O)C(=O)N[C@@H]1C[C@H](N)[C@@H](O[C@H]2O[C@H](CN)[C@@H](O)[C@H](O)[C@H]2O)[C@H](O)[C@H]1O[C@H]1O[C@H](CO)[C@@H](O)[C@H](N)[C@H]1O | inactive
Cc1ccccn1 | inactive
CC(C)C1=CC2=CC[C@@H]3[C@](C)(CCC[C@@]3(C)C(=O)O)[C@H]2CC1 | inactive
CN1CCc2c(c3ccccc3n2Cc2ccccc2)C1 | inactive
CC1CCCCN1CCCOC(=O)c1ccccc1 (stereo not drawn) | inactive
O=C(O)CCC(=O)c1ccc(-c2ccccc2)cc1 | inactive
C=Cc1ccc(S(=O)(=O)O)cc1 | inactive
Cc1cccc(C)c1NC(=O)C1CCCCN1C (stereo not drawn) | inactive
CC/C(=C(/CC)c1ccc(OP(=O)(O)O)cc1)c1ccc(OP(=O)(O)O)cc1 | inactive
CCC(C(=O)NC(N)=O)c1ccccc1 (stereo not drawn) | inactive
CC(C)(COP(=O)(O)OP(=O)(O)OC[C@H]1O[C@@H](n2cnc3c(N)ncnc32)[C@H](O)[C@@H]1OP(=O)(O)O)C(O)C(=O)NCCC(=O)NCCS (stereo partly drawn) | inactive
Cc1cc(C(=O)NCCc2ccc(S(=O)(=O)NC(=O)NN3CCCCCC3)cc2)no1 | inactive
C=CC(=O)O | inactive
N=C(N)n1cccn1 | inactive
OC/C=C/c1ccccc1 | inactive
O[C@@H]([C@H](O)[C@H](O)CBr)[C@H](O)CBr | inactive
CC1=C(/C=C/C(C)=C/C=C/C(C)=C/C(=O)Oc2c(C)c(C)c3c(c2C)CC[C@@](C)(CCC[C@H](C)CCC[C@H](C)CCCC(C)C)O3)C(C)(C)CCC1 | inactive
